Screening results as filed in PubChem.
In the library only some 11% were active in any assay of this set; here they are far more common.
USP28 inh: inhibitors of human USP28 deubiquitinase. Ubiquitin carboxyl-terminal hydrolase 28 (Homo sapiens), Q96RU2. purified USP28, Ub-rhodamine cleavage fluorescence, 30 min. inhibition, % at 25 µM. 47,000 tested, 3% active
USP30 inh: inhibitors of human USP30 deubiquitinase; Ubiquitin carboxyl-terminal hydrolase 30 (Homo sapiens), Q70CQ3; purified USP30, Ub-rhodamine cleavage fluorescence; inhibition, % at 25 µM; 47,000 tested, 5.3% active; AID 1645860, 2021
Target sequence (Q70CQ3 whole entry, looked up): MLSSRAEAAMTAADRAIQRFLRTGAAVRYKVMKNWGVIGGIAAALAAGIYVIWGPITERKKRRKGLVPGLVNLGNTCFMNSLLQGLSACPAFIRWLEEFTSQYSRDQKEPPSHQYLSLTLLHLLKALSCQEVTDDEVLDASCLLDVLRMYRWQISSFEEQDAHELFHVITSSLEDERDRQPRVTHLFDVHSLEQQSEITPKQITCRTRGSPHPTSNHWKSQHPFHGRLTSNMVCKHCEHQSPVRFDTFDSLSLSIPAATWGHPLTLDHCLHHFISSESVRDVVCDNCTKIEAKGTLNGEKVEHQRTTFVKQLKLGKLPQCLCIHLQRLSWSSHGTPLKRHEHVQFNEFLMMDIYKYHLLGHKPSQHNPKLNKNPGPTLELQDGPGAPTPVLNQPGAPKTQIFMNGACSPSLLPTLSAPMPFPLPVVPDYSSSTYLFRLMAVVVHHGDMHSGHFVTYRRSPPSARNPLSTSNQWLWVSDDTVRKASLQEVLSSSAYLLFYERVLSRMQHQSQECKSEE
USP17 inh: inhibitors of human USP17 deubiquitinase. Ubiquitin carboxyl-terminal hydrolase 17-like protein 5 (Homo sapiens), A8MUK1. purified USP17, Ub-rhodamine cleavage fluorescence, 3 h. inhibition, % at 50 µM. 47,000 tested, 6.5% active. AID 1645855, 2021
OTUD3 inh: inhibitors of human OTUD3 deubiquitinase. OTU domain-containing protein 3 (Homo sapiens), Q5T2D3. purified OTUD3, Ub-rhodamine fluorescence, 2 h. inhibition, % at 25 µM. 47,000 tested, 0.7% active
Numbers without * were called inactive; i = inactive. Rule as the data show it: active = inhibition above about 30%; inactive = the rest.

SMILES	USP28 inh	USP30 inh	USP17 inh	OTUD3 inh
COc1c(Cl)ccc2c(=O)c3c(oc12)C1=C2[C@@H](OCO1)[C@@H](OC)c1cc4c(c(O)c1[C@@]2(O)[C@H]3O)C(=O)N(C)[C@H](OC)[C@@H]4O	43*	60*	12	32*
c1ccc(CN2CC[C@H]3CO[C@H](CNc4ncccn4)[C@H]3C2)cc1	-8	-1	-15	-7
CC[C@@]1(O)C[C@H](O[C@@H]2C[C@@H](N(C)C)[C@@H](O[C@@H]3C[C@@H](O)[C@@H](O[C@@H]4CCC(=O)[C@@H](C)O4)[C@@H](C)O3)[C@@H](C)O2)c2c(cc3c(c2O)C(=O)c2c(O)ccc(O)c2C3=O)[C@H]1C(=O)OC	-222	i	-217	-157
COc1c(Cl)ccc2c(=O)c3c(O)c4c5c(c3oc12)OCO[C@H]5[C@@H](OC)c1cc2c(c(O)c1-4)C(=O)N(C)[C@H](OC)[C@@H]2O	49*	64*	-12	23
Cc1ccc(CN2CC[C@@H]3[C@@H](CO[C@H]3CNc3ncccn3)C2)s1	0	8	-9	2
Cc1cc(CN2C[C@H](OCc3ccncc3)[C@H]3OCCC[C@H]32)no1	-15	-103	-37	-19
CO[C@H](c1ccccc1)[C@@H]1NC(=O)[C@H](C)NC(=O)[C@H](C[C@@H](C)CO)N(C)C(=O)[C@H]([C@H](O)c2cn(C(C)(C)[C@@H]3CO3)c3ccccc23)NC(=O)[C@H]([C@H](C)C=C(C)C)NC(=O)[C@H](CC(C)C)N(C)C(=O)[C@H](C(C)C)NC1=O	-2	19	33*	19
CC[C@@]1(O)C[C@H](OC2CC(N(C)C)C(OC3CC4OC5CC(=O)C(C)OC5OC4C(C)O3)C(C)O2)c2c(cc3c(c2O)C(=O)c2c(O)ccc(O)c2C3=O)[C@H]1C(=O)OC (some centres not stated)	-206	i	-163	-169
COc1ccc(OC)c(-c2c(C#N)c(C)nc3c2N2CCC3CC2)c1	94*	43*	49*	33*
O=C(CNC(=O)c1ccccc1Br)Nc1ccc(Br)cc1C(=O)c1ccccc1	14	43*	22	15
CCCCNC(=O)c1cc2cccnc2n(Cc2ccccc2)c1=O	28	24	69*	10
CCOC(=O)[C@@H]1[C@@H](c2ccccc2)CN2CCN(C(=O)OC)C[C@H]12	-1	1	-6	-3
CN(C[C@H]1CN2CC[C@H]1C[C@@H]2CNC(=O)Nc1cccc(F)c1)c1ccccc1	-4	40*	-27	-2
CCCCCC(O)c1c(O)cc2c(c1O)C(=O)c1c(O)cc(O)cc1C2=O (configuration not stated)	-48	i	58*	-74
O=C(CNC(=O)OCc1ccccc1)Nc1ccc(Br)cc1C(=O)c1ccccc1Cl	-2	-6	77*	14
CC(C)=CCC[C@H](C(=O)O)[C@@H]1CC[C@]2(C)C3=C(CC[C@@]12C)[C@@]1(C)CCC(=O)C(C)(C)C1CC3 (some centres not stated)	17	32*	36*	11
O=C1CSC(c2ccccc2)c2c(n(C3CCCC3)[nH]c2=O)N1 (configuration not stated)	-10	5	4	0
COc1cccc2c1N(Cc1ccccc1)C(=O)C21CCN(C(=O)NCC(=O)O)CC1	-11	0	-1	-16
Cc1cccc(COc2ccc(C3SCC(=O)Nc4n[nH]c(C)c43)cc2)c1 (configuration not stated)	13	21	56*	13
Cc1cc(C)nc(-n2nc(C)c3c2NC(=O)CSC3c2cccc(O)c2)n1 (configuration not stated)	-8	-54	-19	-17
COC(C)C(O)(C(=O)OCC1=CCN2CC[C@H](O)[C@@H]12)C(C)C (some centres not stated)	-1	20	9	0
